{"source": "paper PMC4336329", "about": "(PLoS ONE, 2015)", "note": "The campaign covered roughly 310,000 compounds. About 14,000 (4.5%) showed an effect of 50% or more. The effect is printed as a negative number. Shown is part of a subset that was picked to be rich in strong results.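 Also: peak tail current of the secondary pulse compared with the same well before compound.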"}
{"target": "human ether-à-go-go-related gene (hERG) potassium channel (human, UniProt Q12809)", "sequence (Q12809 whole entry, looked up)": "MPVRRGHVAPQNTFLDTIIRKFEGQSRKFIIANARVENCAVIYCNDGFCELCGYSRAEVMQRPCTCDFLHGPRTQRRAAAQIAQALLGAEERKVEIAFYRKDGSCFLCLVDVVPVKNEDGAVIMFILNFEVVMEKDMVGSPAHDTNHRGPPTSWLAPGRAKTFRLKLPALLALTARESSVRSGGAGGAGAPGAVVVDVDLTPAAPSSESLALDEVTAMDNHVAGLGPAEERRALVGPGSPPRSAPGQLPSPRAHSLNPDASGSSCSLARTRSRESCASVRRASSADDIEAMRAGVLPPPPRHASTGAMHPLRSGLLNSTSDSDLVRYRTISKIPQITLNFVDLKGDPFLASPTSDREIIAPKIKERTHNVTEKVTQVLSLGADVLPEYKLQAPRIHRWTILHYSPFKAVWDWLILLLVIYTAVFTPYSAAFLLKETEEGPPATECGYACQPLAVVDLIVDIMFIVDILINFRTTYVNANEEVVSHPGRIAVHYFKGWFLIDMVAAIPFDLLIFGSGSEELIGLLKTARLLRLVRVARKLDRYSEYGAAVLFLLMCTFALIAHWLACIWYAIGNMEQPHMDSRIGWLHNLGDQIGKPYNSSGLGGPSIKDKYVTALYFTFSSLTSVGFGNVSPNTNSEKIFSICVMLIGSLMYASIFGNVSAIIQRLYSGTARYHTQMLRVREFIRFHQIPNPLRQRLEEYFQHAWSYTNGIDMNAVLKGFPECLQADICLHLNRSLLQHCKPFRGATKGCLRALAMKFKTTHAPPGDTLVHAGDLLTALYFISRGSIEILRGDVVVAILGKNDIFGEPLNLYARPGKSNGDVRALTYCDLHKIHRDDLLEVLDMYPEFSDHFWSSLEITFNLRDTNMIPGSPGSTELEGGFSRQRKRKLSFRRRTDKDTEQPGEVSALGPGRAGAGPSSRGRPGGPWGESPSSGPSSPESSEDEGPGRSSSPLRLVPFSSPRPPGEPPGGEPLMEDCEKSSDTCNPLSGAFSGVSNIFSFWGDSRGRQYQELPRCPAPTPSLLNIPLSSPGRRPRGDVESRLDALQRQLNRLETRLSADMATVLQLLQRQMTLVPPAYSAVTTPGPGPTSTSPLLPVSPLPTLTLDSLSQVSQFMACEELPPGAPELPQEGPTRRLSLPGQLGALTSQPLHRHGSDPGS", "assay": "primary screen, population patch clamp on CHO cells stably expressing hERG; higher = less effect of the substance", "units": {"hERG current change (%, negative = inhibition) at 10uM": "%"}}
{"smiles": "COc1cccc(C(=O)C2CN(c3ccccc3)CC2c2ccc(Cl)cc2)c1", "note": "(stereo not shown)", "hERG current change (%, negative = inhibition) at 10uM": 5.04}
{"smiles": "O=C1COc2ccc(NC(=O)N3CCN(c4ccc(F)cc4)CC3)cc2N1", "hERG current change (%, negative = inhibition) at 10uM": -79.8}
{"smiles": "COc1ccc(Oc2coc3c(CN(C)C)c(O)ccc3c2=O)cc1", "hERG current change (%, negative = inhibition) at 10uM": 17.7}
{"smiles": "CCOC(=O)c1cc(-c2ccccc2)n(CC(=O)Nc2ccc(OC)cc2)c1C", "hERG current change (%, negative = inhibition) at 10uM": 6.19}
{"smiles": "Cc1csc(=Nc2cccnc2)n1Cc1ccco1", "hERG current change (%, negative = inhibition) at 10uM": -0.17}
{"smiles": "COc1ccc(C2SCC(C(=O)NCc3ccc(F)cc3)N2C(C)=O)cc1", "note": "(stereo not shown)", "hERG current change (%, negative = inhibition) at 10uM": -20.2}
{"smiles": "Cc1ccccc1NC(=O)c1cccnc1", "hERG current change (%, negative = inhibition) at 10uM": -7.59}
{"smiles": "COc1cccc(NC(=O)Cc2cccs2)c1", "hERG current change (%, negative = inhibition) at 10uM": 14.4}
{"smiles": "Cc1cccc(OCC(=O)N2CCN(C(=O)c3ccco3)CC2)c1", "hERG current change (%, negative = inhibition) at 10uM": -6.95}
{"smiles": "O=C(/C=C/c1ccc(Br)cc1)NC(=S)N1C[C@H]2C[C@H](C1)c1cccc(=O)n1C2", "hERG current change (%, negative = inhibition) at 10uM": -57.9}
{"smiles": "O=C(CCNS(=O)(=O)c1ccccc1C(F)(F)F)NCC(c1ccco1)N1CCCCC1", "note": "(stereo not shown)", "hERG current change (%, negative = inhibition) at 10uM": 0.519}
{"smiles": "CCOC(=O)c1cc2c(=O)n3ccccc3nc2n(Cc2ccco2)c1=NC(=O)c1cccc(OC)c1", "hERG current change (%, negative = inhibition) at 10uM": -43.8}
{"smiles": "CCn1ccnc1CN(C)C(=O)CCc1nnc(CCCc2ccccc2)o1", "hERG current change (%, negative = inhibition) at 10uM": -7.7}
{"smiles": "CCCn1c(N)c(C(c2ccc(C(=O)OC)cc2)N2CCN(c3ccccc3)CC2)c(=O)[nH]c1=O", "note": "(stereo not shown)", "hERG current change (%, negative = inhibition) at 10uM": -9.93}
{"smiles": "O=C(C1=C[C@@H](c2csc3ccccc23)C[C@@H](OCCCCO)O1)N1CCN(Cc2ccc3c(c2)OCO3)CC1", "hERG current change (%, negative = inhibition) at 10uM": -11}
{"smiles": "CN(C)CCCNc1nc(-c2ccc(Cl)cc2)nc2ccccc12", "hERG current change (%, negative = inhibition) at 10uM": -35.5}
{"smiles": "CCCCCCC(=O)N1C/C=C\\C(c2ccc(OC)cc2)N(Cc2ccc(F)cc2)C(=O)C1", "note": "(stereo not shown)", "hERG current change (%, negative = inhibition) at 10uM": -43.7}
{"smiles": "COc1ccc(-c2nc3cnccn3c2NCc2ccccc2)cc1SC1CCCCC1.O=C(O)C(F)(F)F", "hERG current change (%, negative = inhibition) at 10uM": 2.68}
{"smiles": "COc1ccc(/C=C/C(=O)Nc2cc(S(=O)(=O)N3CCCCC3)ccc2N2CCCCC2)cc1OC", "hERG current change (%, negative = inhibition) at 10uM": 4.11}
{"smiles": "COc1ccc(C)cc1S(=O)(=O)N1CCCC(C(=O)NC2CC2)C1", "note": "(stereo not shown)", "hERG current change (%, negative = inhibition) at 10uM": -0.49}
{"smiles": "O=C(NC(=S)N1CCN(c2ccc([N+](=O)[O-])cc2)CC1)c1ccc(F)cc1", "hERG current change (%, negative = inhibition) at 10uM": -58.5}
{"smiles": "CN(Cc1ccccc1)C(=O)c1[nH]cnc1C(=O)NCC(=O)OC(C)(C)C", "hERG current change (%, negative = inhibition) at 10uM": 10.4}
{"smiles": "CCCCCCCCCCCCN1[C@@H](CC(=O)OC)c2cc(F)cc(F)c2S1(=O)=O", "hERG current change (%, negative = inhibition) at 10uM": 11.1}
{"smiles": "O=C(O)C(=O)O.O=[N+]([O-])c1ccc(CNC2CCCc3ccccc32)cc1", "note": "(stereo not shown)", "hERG current change (%, negative = inhibition) at 10uM": -51.7}
{"smiles": "CN(/N=C/c1cccc(Br)c1)C1=NS(=O)(=O)c2ccccc21", "hERG current change (%, negative = inhibition) at 10uM": -11.8}
{"smiles": "O=C(Nc1ccc(C(=O)N2CCCC2)cc1)c1ccc2c(c1)OCO2", "hERG current change (%, negative = inhibition) at 10uM": -0.403}
{"smiles": "NS(=O)(=O)c1cc(C(=O)OCC(=O)Nc2ccccc2[N+](=O)[O-])ccc1Cl", "hERG current change (%, negative = inhibition) at 10uM": -6.13}
{"smiles": "CCc1cccc(CC)c1NC(=O)C1SC(=Nc2ccccc2C)C(c2nc3ccccc3s2)=C1N", "note": "(stereo not shown)", "hERG current change (%, negative = inhibition) at 10uM": 29.1}
{"smiles": "COc1ccc(C2/C=C\\CN(C(=O)Nc3ccc(C(F)(F)F)cc3)CC(=O)N2Cc2ccc(F)cc2)cc1", "note": "(stereo not shown)", "hERG current change (%, negative = inhibition) at 10uM": 6.55}
{"smiles": "COc1cc(/C=N\\NC(=O)c2ccc(Cn3nc([N+](=O)[O-])c(Cl)c3C)o2)ccc1O", "hERG current change (%, negative = inhibition) at 10uM": -70.4}
{"smiles": "COc1ccc(NC(=O)c2ccccc2NC(=O)CSc2ccc(Cl)cc2)cc1", "hERG current change (%, negative = inhibition) at 10uM": 3.21}
{"smiles": "COC(=O)[C@H](CC(C)C)NC(=O)NCCCc1ccccc1", "hERG current change (%, negative = inhibition) at 10uM": 1.82}
{"smiles": "CC12CCC(=O)N1C(C(=O)Nc1ccccc1N1CCCCC1)CS2", "note": "(stereo not shown)", "hERG current change (%, negative = inhibition) at 10uM": -15.9}
{"smiles": "Cc1cc(C)c2c(CN3CCN(C/C=C/c4ccccc4)CC3)cc(=O)oc2c1", "hERG current change (%, negative = inhibition) at 10uM": -76.9}
{"smiles": "O=C(c1cccc([N+](=O)[O-])c1)N1CCN(c2ccc(Cl)cc2)CC1", "hERG current change (%, negative = inhibition) at 10uM": -41.1}
{"smiles": "CCC(C(=O)NC1CC1)n1nc(C)c2c(C)n(-c3ccc(C)cc3)nc2c1=O", "note": "(stereo not shown)", "hERG current change (%, negative = inhibition) at 10uM": -62}
{"smiles": "Cc1ccnc(NC(=O)c2oc3ccccc3c2C)c1", "hERG current change (%, negative = inhibition) at 10uM": 24.7}
{"smiles": "CC(Cc1n[nH]c(=S)o1)c1ccccc1", "note": "(stereo not shown)", "hERG current change (%, negative = inhibition) at 10uM": 20.7}
{"smiles": "Cc1cc(=O)[nH]c(N2CCN(Cc3ccccc3)CC2)n1", "hERG current change (%, negative = inhibition) at 10uM": -2.95}
{"smiles": "Cc1c(-c2ccccc2)cn2c1-c1ccc(C)n1CC2", "hERG current change (%, negative = inhibition) at 10uM": -0.42}
{"smiles": "COCCNC(=O)C(c1cccs1)N(CCc1ccccc1)C(=O)Cn1nnc2ccccc21", "note": "(stereo not shown)", "hERG current change (%, negative = inhibition) at 10uM": 6.51}
{"smiles": "CCOc1cc2c(cc1OCC)-n1cccc1C(c1cc(C)c(OC)cc1C)NC2.Cl", "note": "(stereo not shown)", "hERG current change (%, negative = inhibition) at 10uM": -62.1}
{"smiles": "CCCCNC(=O)CSc1nnc(NC(C)=O)s1", "hERG current change (%, negative = inhibition) at 10uM": -10.6}
{"smiles": "COc1ccc(N2CCN(C(=O)C3CCN(S(=O)(=O)c4ccc(C)cc4)CC3)CC2)cc1", "hERG current change (%, negative = inhibition) at 10uM": -10.2}
{"smiles": "COc1cc(SC)ccc1C(=O)OCc1nc2ccsc2c(=O)[nH]1", "hERG current change (%, negative = inhibition) at 10uM": -30.6}
{"smiles": "Fc1ccc(-n2cc(CNCCc3cccnc3)c(-c3ccccc3Cl)n2)cc1", "hERG current change (%, negative = inhibition) at 10uM": -51.9}
{"smiles": "Cc1ccccc1-c1nc(SCc2cccnc2)c2c(=O)n(C)c(=O)n(C)c2n1", "hERG current change (%, negative = inhibition) at 10uM": 10.5}
{"smiles": "CCOCCCn1c(=NC(=O)c2cccs2)c(C#N)cc2c(=O)n3ccccc3nc21", "hERG current change (%, negative = inhibition) at 10uM": -76.9}
{"smiles": "Nc1nc2c(ncn2C2C[C@H](O)[C@@H](CO)O2)c(=O)[nH]1", "note": "(stereo partly shown)", "hERG current change (%, negative = inhibition) at 10uM": 14.4}
{"smiles": "CN(C)CCCN(C(=O)COc1ccc(Cl)cc1)c1nc2ccc(F)cc2s1.Cl", "hERG current change (%, negative = inhibition) at 10uM": -21.4}
{"smiles": "O=C(C1CCCCC1)N1CC(=O)N2CCc3ccccc3C2C1", "note": "(stereo not shown)", "hERG current change (%, negative = inhibition) at 10uM": 10.2}
{"smiles": "O=C(Cn1cc2c(n1)CCCC2)NCCCN1CCN(c2ccccc2F)CC1", "hERG current change (%, negative = inhibition) at 10uM": -31.1}
